Source: PubChem BioAssay (Johns Hopkins Ion Channel Center)
An excerpt weighted towards active compounds, which were near 1.6% of everything screened.
KCNQ2 enhance = enhances the rat KCNQ2 potassium channel; AID 2239; O88943; actives 0.54% (n = 310,000); CHO-K1 KCNQ2, FluxOR thallium flux fluorescence; active compounds read high; B-score at 10 µM;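 active = fluorescence ratio B-score at least 3 SD of library B-scores, with initial fluorescence B-score within 3 of them, cut at about 5.3 in these data; same plate scores as AID 2156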;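 note: B-score of peak minus minimum over baseline fluorescence ratio after K+ and Tl+ stimulus; positive B-score means potentiation of KCNQ2 with more thallium influx and brighter signal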
Target sequence (O88943 whole entry, looked up): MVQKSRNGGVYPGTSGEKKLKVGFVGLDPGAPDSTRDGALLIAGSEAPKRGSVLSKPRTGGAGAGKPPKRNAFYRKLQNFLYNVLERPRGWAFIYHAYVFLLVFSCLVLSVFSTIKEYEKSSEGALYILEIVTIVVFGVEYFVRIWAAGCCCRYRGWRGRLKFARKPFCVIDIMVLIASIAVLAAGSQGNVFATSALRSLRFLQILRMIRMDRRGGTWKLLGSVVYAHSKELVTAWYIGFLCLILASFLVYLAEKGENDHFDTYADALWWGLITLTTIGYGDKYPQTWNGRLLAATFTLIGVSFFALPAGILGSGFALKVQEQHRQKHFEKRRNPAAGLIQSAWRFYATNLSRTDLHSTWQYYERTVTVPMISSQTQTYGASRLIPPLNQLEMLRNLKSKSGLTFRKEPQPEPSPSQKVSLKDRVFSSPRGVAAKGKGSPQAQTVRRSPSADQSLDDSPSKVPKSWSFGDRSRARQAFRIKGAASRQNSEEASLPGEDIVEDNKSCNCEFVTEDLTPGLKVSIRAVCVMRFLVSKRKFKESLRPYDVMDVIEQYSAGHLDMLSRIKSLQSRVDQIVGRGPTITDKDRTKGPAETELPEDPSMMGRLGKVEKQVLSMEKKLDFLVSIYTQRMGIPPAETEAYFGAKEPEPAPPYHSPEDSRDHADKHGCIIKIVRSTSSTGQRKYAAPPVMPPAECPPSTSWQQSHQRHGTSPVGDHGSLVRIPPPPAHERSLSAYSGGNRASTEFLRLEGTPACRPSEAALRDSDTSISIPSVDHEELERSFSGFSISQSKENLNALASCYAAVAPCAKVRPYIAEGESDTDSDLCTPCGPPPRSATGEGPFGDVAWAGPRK
KCNQ2 block = blocks the rat KCNQ2 potassium channel; CHO-K1 KCNQ2, FluxOR thallium flux, 20 min; active compounds read low; B-score at 10 µM; actives 1.1% (n = 310,000);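 active = fluorescence ratio B-score at most minus 3 library SDs, with starting brightness B-score within 2 library SDs, cut at about -5.5 in these data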
The depositor's hits bear a star; i = inactive; nt = not tested or not shown.

SMILES	KCNQ2 enhance	KCNQ2 block
COC(=O)c1c(NC(=O)CCc2ccc(C)o2)sc(C)c1C	-5.9	-5.9*
COc1ccc(Cl)cc1C(=O)Nc1cccnc1Cl	1.4	i
Cn1c2ccccc2c(=O)c2c(=O)n(C3CCCCC3)c(-c3ccco3)nc21	6.7*	i
O=C(NCc1ccco1)c1nn2c(C(F)(F)F)cc(-c3cccs3)nc2c1Br	-6.8	-6.8*
COc1cc(C(=O)N/C(=C\c2cn(S(=O)(=O)N(C)C)c3ccccc23)C(=O)N2CCCC2)cc(OC)c1OC	0.33	i
COc1cccc(CN(C)C(=O)c2cc(S(=O)(=O)N3CCN(c4ccccc4)CC3)ccc2Cl)c1	-5.6	-5.6*
Cc1ccc(-c2nn(-c3ccccc3)cc2NC(=O)c2ccccc2)cc1	-5.7	-5.7*
Fc1c(F)c(-n2nnc3ccccc32)c(F)c(F)c1Cl	0.01	i
CCNc1nc(OC)nc(SCC(=O)Nc2ccccc2)n1	0.65	i
CCc1cccc(NC2c3ccccc3C(=O)N2c2ccc(C)cn2)c1 (stereo not given)	-7.5	-7.5*
CN(C)/N=C/C=C1\CCC/C(=C\c2ccc(F)c(F)c2)C1=O	-7.1	-7.1*
CCOC(=O)c1c(NC(=S)Nc2ccc(OC)cc2)sc2c1CCC2	nt	i
Cc1cc(C)cc(NC(=O)CCn2cnc3cc(C)c(C)cc32)c1	nt	i
Cc1ccc(-c2csc3nc[nH]c(=S)c23)cc1C	10*	i
CCC(Sc1nnnn1-c1ccccc1)C(=O)NC(C)c1ccccc1 (stereo not given)	nt	i
CC1CCCCN1C(=O)CSc1nc(-c2ccccc2)cc(=O)[nH]1 (stereo not given)	0.32	i
O=C(N/N=C/c1ccc(OCc2ccccc2)cc1)c1ccco1	0.07	i
CC(O)Cc1cn(CC(=O)N2CCN(C(=O)OC(C)(C)C)CC2)nn1 (stereo not given)	nt	i
COC(=O)C1=CN(c2ccc(F)cc2)C=C(C(=O)OC)C1c1ccc([N+](=O)[O-])cc1	nt	i
CCOC(=O)C1=C(C)N=c2s/c(=C\c3ccc(O)c([N+](=O)[O-])c3)c(=O)n2C1c1ccccc1OC (stereo not given)	-7.2	-7.2*
CCOc1ccc(OCCOC(=O)CNC(=O)c2ccc(Cl)cc2Cl)cc1	nt	i
C/C(CC(C)C)=N\NS(=O)(=O)c1ccc(C)c([N+](=O)[O-])c1	nt	i
CN(C)S(=O)(=O)c1cccc(NC(=O)CCc2nc3cc(S(=O)(=O)N4CCOCC4)ccc3n2C)c1	nt	i
COc1cccc(-c2cc3nc4c(c(N5CCC6(CC5)OCCO6)n3n2)CCC4)c1	-7	-7*
Cn1c(=O)c([N+](=O)[O-])c(-n2ccnc2)c2ccccc21	-6	-6*
SMILES	KCNQ2 enhance	KCNQ2 block
COc1ccccc1CNC(=O)C(=O)NCC1CCCN1S(=O)(=O)c1cccs1 (stereo not given)	nt	i
O=C(Nc1ccc(OCc2ccccc2)cc1)c1ccccc1	nt	i
Cc1cc(OCC(=O)N2CCN(c3ccccn3)CC2)cc(C)c1Br	-6	-6*
Cc1ccc2nc3c(c(N)c2c1)CCN3C	0.24	i
CCOC(=O)N1CCN(CCC(=O)c2ccc(Cl)cc2)CC1	-6.7	-6.7*
Cc1ccc(NC(=O)N2CCCN(C(=O)OC(C)(C)C)CC2)cc1Cl	nt	i
Cc1c(CCOC(=O)c2ccccc2)sc[n+]1Cc1ccccc1	nt	i
O=C(CSc1nc2[nH]ncc2c(=O)n1-c1ccccc1)N1CCCCCC1	nt	i
COc1ccc(C(=O)N(Cc2ccco2)Cc2cccs2)c(O)c1	nt	i
CC(C)c1ccc(C2/C(=C(/O)c3ccc(F)cc3)C(=O)C(=O)N2CCCN2CCOCC2)cc1 (stereo not given)	0.39	i
Cc1cc(F)ccc1S(=O)(=O)N1CCCOC1CNC(=O)C(=O)NC1CCCCC1 (stereo not given)	0.81	i
COCCCNC(=S)N1CCN(c2nc(-c3ccccc3)cs2)CC1	0.5	i
Cn1c(N)c(C(=O)COC(=O)c2ccc(Cl)c(S(=O)(=O)N3CCCC3)c2)c(=O)n(C)c1=O	0.21	i
CCOc1cc(N2CCOCC2)c(OCC)cc1NC(=O)COC(=O)CCOc1cc(C)ccc1C	2	i
COc1ccc(C=O)cc1COc1ccccc1F	nt	i
COc1ccc([C@H]2[C@H](C(=O)OC(C)(C)C)N3N=Cc4ccccc4C3C23C(=O)c2ccccc2C3=O)cc1OC (stereo not given in full)	nt	i
CC(C)(C)N(Cc1ccccc1)C(=O)CSc1ncn[nH]1	1.9	i
Cn1cc(C(C[N+](=O)[O-])c2ccccc2)c2ccccc21 (stereo not given)	nt	i
COc1cccc(NC(=O)Cn2cc3c(n2)CCCCC3)c1	-6.5	-6.5*
COC(=O)c1cc(=O)n(Cc2cccs2)c(=Nc2ccccc2)s1	nt	i
Cc1cc(C(=O)COC(=O)c2ccc(Cl)c(S(N)(=O)=O)c2)c(C)n1C1CC1	2.1	i
Cc1ccc(OCC(=O)NC2CCSc3ccccc32)cc1 (stereo not given)	-5.9	-5.9*
COc1cc(NC(=O)CCN2CC(C)OC(C)C2)cc(OC)c1 (stereo not given)	0.74	i
CC(C(=O)N1CCCCC1)n1ncn2cccc2c1=O (stereo not given)	0.51	i
CCc1ccc(/C=C2/C(=O)N(C)C(=S)N2CC(=O)OC)s1	-6	-6*
SMILES	KCNQ2 enhance	KCNQ2 block
Cc1ccnc(OC(C(=O)O)C(OCc2ccccc2)(c2ccccc2)c2ccc(C(F)(F)F)cc2)n1 (stereo not given)	-6.1	-6.1*
Cc1ccc(C(c2nnnn2C2CCCCC2)N2CCc3ccccc32)cc1 (stereo not given)	-5.6	-5.6*
Cc1c(Cl)cccc1NC(=O)C1Cc2ccccc2CN1C(=O)c1ccccc1 (stereo not given)	-7.9	-7.9*
COCCCNC(=O)c1ccccc1Oc1ccccc1	nt	i
COc1ccc(CNC(=O)CN=C2NC(=O)C(c3ccccc3)(c3ccccc3)N2)cc1	-6.1	-6.1*
O=C(Nc1ccccc1)C1Cc2ccccc2CN1C(=O)c1ccco1 (stereo not given)	nt	i
COc1ccccc1N1CCN(C2CCCN(C(=O)CCC(C)=O)C2)CC1 (stereo not given)	nt	i
Cc1cc(Oc2ccccc2)nc(SCC(=O)Nc2ccccc2)n1	nt	i
Clc1ccc(-c2nnc(-c3ccccc3)c(-c3ccccc3)n2)cc1	-6.2	-6.2*
O=C(NCc1csc(-c2ccccc2)n1)c1cc(F)cc2c1OCOC2	-6.1	-6.1*
COc1ccc(C2=Nc3ccc(C)cc3C(c3ccccc3)N2CC(=O)NN)cc1 (stereo not given)	2.7	i
Cc1cc(Oc2ccc(-c3ccccc3)cc2)nc(N2CCOCC2)n1	nt	i
CCn1c(SCc2ccccc2Cl)nc2ccccc21	-6.6	-6.6*
CSC(=NCc1ccco1)NC#N	nt	i
COc1ccc(NC(=O)CN2C(=O)NC3(CCCC3)C2=O)c(OC)c1	nt	i
CCN1C(=NCCOC)N[C@@H](c2cccs2)C(C(=O)OC)=C1C	0.14	i
O=c1[nH]c(-c2ccccc2)c(-c2ccccc2)o1	0.05	i
Oc1c(Br)cc(/C=N/Nc2ccc(Cl)nn2)cc1Br	2.6	i
CCC/C=C(\CCC)C(NC(=O)c1ccc(C(F)(F)F)cc1)c1ccccc1 (stereo not given)	-6.6	-6.6*
O=C(NCc1ccccc1)C(c1ccccc1)N(Cc1ccc2c(c1)OCO2)C(=O)Cc1cccs1 (stereo not given)	-7	-7*
